This assay is described as follows: S. aureus quorum sensing inhibitors, primary screen, RNAIII-GFP reporter, flow cytometry (AID 527).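 Note: 0% = AIP-stimulated control and 100% = unstimulated bacteria without AIP.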 Conditions: S. aureus RN6390 RNAIII-GFP reporter, AIP-induced, flow cytometry 3 h, at 2 µM, stronger effect = higher value. (In general: Flow cytometry measures light scatter and fluorescence of single cells or particles in a stream.)
[1] abbreviates: measured here: inhibition of GFP MFI.

The structures appear in SMILES notation. In all, about 24,000 compounds went through this assay and about 65 (0.3%) were called active.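 Rule for the calls: active = share of bacteria positive for the green fluorescent reporter and its mean brightness both inhibited by 50% or more; inactive = the rest, inconclusive results apart.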 What follows is part of a selection rich in actives, with near analogues and random picks from the rest.

One may read the inhibition as the change of the read-out against control, counted positive when it falls.

For `Cc1ccccc1NC(=O)Cc1nnc(SCC(=O)N2CCN(c3ccccc3)CC2)n1C`, the inhibition was -0.1% (inactive). The inhibition under setting [1] is 7.2%.

For `COc1ccc(S(=O)(=O)NC(CC(=O)NCc2ccccc2OC)c2ccco2)cc1` (configuration not stated), the inhibition is -0.4% (inactive). In addition, the inhibition under setting [1] was -11.3%.

Regarding `CCOC(=O)c1cc(NC(=O)SCC(=O)O)c(C)nc1C`, the inhibition is -1.6% (inactive). For the same compound, under setting [1], the inhibition was -14.7%.

As to `Cc1ccc(CNC(=O)C2CCCN(S(C)(=O)=O)C2)cc1` (configuration not stated), the inhibition is 0.6% (inactive). In addition, the inhibition under setting [1] was 10%.

For the compound `O=C(CSc1nnc(-c2c[nH]c3ccccc23)n1-c1ccc(F)cc1)NCc1ccco1`, the inhibition is -0.1% (inactive). In addition, the inhibition under setting [1] was 3.9%.

`CC1CCCN(C(C(=O)Nc2ccc(C(C)C)cc2)c2ccc3c(c2)OCO3)C1` (configuration not stated): the inhibition is -2.3% (inactive). Further, the inhibition under setting [1] was 0.9%.

For the compound `Cc1cccc(C)c1NC(=O)N1CC=C(n2c(=O)[nH]c3ccccc32)CC1`, the inhibition is 8.3% (inactive). Further, under setting [1], the inhibition is 17.1%.

Take `CC(=O)c1cc2c(cc1NC(=O)CN1CCCCCC1)OCO2`: the inhibition was -3.5% (inactive). Also, the inhibition under setting [1] is -12.2%.

On to `CC(=O)NCC(=O)N(C)C(C(=O)Nc1ccc2c(c1)OCCO2)c1ccccc1` (configuration not stated), for which the inhibition was 0.7% (inactive). Further, the inhibition under setting [1] is 7.7%.

As to `COc1ccc(N2CCN(C(=O)CNC(=O)c3ccc(C(C)(C)C)cc3)CC2)cc1`, the inhibition was -5.2% (inactive). For the same compound, under setting [1], the inhibition was -22.7%.

Turning to `CC1CCCCN1S(=O)(=O)c1ccc(C(=O)Nc2nnc(-c3cccs3)o2)cc1` (configuration not stated), the inhibition was 65.9% (active). Also, the inhibition under setting [1] was determined as 62.3%.

As for `CC(C)N1C(=O)C2C(C(=O)NC3CCCCC3)C3C=CC2(O3)C1C(=O)NC1CCCC1` (configuration not stated), the inhibition was -2.6% (inactive). The inhibition under setting [1] is -16.1%.

Regarding `COc1cccc(OC)c1OCCN1CCN(C(=O)c2ccco2)CC1`, the inhibition was -1% (inactive). The inhibition under setting [1] is 4.2%.

For the compound `NC(=O)C1(N2CCCCC2)CCN(C(=O)c2ccc(C#Cc3ccccc3)o2)CC1`, the inhibition is 14.7% (inactive). Also, under setting [1], the inhibition is 41.9%.

Regarding `Cc1nnc(SCCCn2c(N3CCCCC3)nc3c2c(=O)[nH]c(=O)n3C)s1`, the inhibition is 2.3% (inactive). Further, the inhibition under setting [1] is 8.9%.

On to `COc1cc2[nH]c(=S)n(Cc3ccc(C)o3)c(=O)c2cc1OC`, for which the inhibition is 2% (inactive). Further, the inhibition under setting [1] was 9.8%.

Turning to `CC(=O)c1cccc(S(=O)(=O)N2CCC(n3nnc4cc(F)ccc43)CC2)c1`, the inhibition was -1.4% (inactive). For the same compound, under setting [1], the inhibition worked out at -26.3%.

`Cc1ccccc1S(=O)(=O)Cc1ccc(C(=O)NCCN2CCCCC2C)o1` (configuration not stated): the inhibition was 1.5% (inactive). Also, the inhibition under setting [1] was found to be -6.9%.

`COc1cccc(C(CC(=O)NCCN2CCOCC2)NS(=O)(=O)c2ccc(C)cc2)c1OC` (configuration not stated): the inhibition was -5% (inactive). Further, under setting [1], the inhibition is -11.5%.

Take `Cc1cccc(C(=O)OCC(=O)Nc2sc3c(c2C#N)CCC3)c1`: the inhibition was 0% (inactive). The inhibition under setting [1] was -2%.

Regarding `CCc1nnc(NC(=O)c2ccc(S(=O)(=O)NC3CCCCC3)cc2)s1`, the inhibition is 0.3% (inactive). The inhibition under setting [1] worked out at 4.5%.

Values taken from PubChem BioAssay AID527 (NMMLSC, 2006).
